Among the test systems are DU-145 prostate; K-562 leukemia; MALME-3M melanoma; MDA-MB-231 breast; RXF 393 renal; SF-268 CNS; SF-295 CNS; SF-539 CNS; UACC-257 melanoma; M14 melanoma; HCT-15 colon; HT29 colon; SNB-75 CNS; SNB-19 CNS; U251 CNS; PC-3 prostate; SK-MEL-5 melanoma; UACC-62 melanoma; LOX IMVI melanoma; SK-MEL-28 melanoma.
What all share (test): NCI-60 one-dose screen, 48 h (100 = growth as untreated, 0 = no growth, -100 = all killed)
Common to all, as to conditions: 10 µM unless noted

About 83,000 compounds went through this panel and 20% of them were active in at least one assay; those are over-represented in the sample as a whole.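 Results are percent growth after 48 hours of single-concentration exposure. 100 means growth as in untreated cells, lower positive values show inhibition; negative values down to -100 show cell death.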 Unmarked numbers belong to inactive results. Active and inactive are the calls of the source. How the source made its calls: active means growth percent below 10; inactive means the rest.

Regarding `COc1ccc(-c2cc(-c3ccc(OC)c(OC)c3)nc(SCCCCCC(=O)NO)n2)cc1`, the growth is 58.8% in the experiment with DU-145 prostate; 26.1% in the experiment on K-562 leukemia; 19.4% with MALME-3M melanoma; 42.2% in the experiment with MDA-MB-231 breast; 42.1% in the experiment with RXF 393 renal; 82.3% with SF-268 CNS. Moreover, the growth in the experiment with SF-295 CNS was 72.9%; in the experiment with SF-539 CNS it was 55.4%; with UACC-257 melanoma, 41.8%; in the experiment on M14 melanoma, 47.7%; in the experiment with HCT-15 colon, 96.5%; with HT29 colon it was 31.3%. Further, the growth with SNB-75 CNS was 46.2%; with SNB-19 CNS, 65.8%; in the experiment with U251 CNS, 38.3%; with PC-3 prostate, 64.5%; in the experiment with SK-MEL-5 melanoma, 31.9%; with UACC-62 melanoma it was 24%. For the same compound, the growth was 56.9% with LOX IMVI melanoma and 35.5% with SK-MEL-28 melanoma.
`Cc1cc[n+](CCCCCCCCCC[n+]2ccc(C)cc2)cc1`: the growth with DU-145 prostate is 93.7%; with K-562 leukemia it was 79.8%; with MALME-3M melanoma it was 113%; with MDA-MB-231 breast, 105%; with RXF 393 renal it was 127%; in the experiment on SF-268 CNS it was 93.4%. The growth was 73.1% with SF-295 CNS; 99.2% in the experiment on SF-539 CNS; 106% in the experiment on UACC-257 melanoma; 97.7% in the experiment with M14 melanoma; 103% in the experiment with HCT-15 colon; 84.3% in the experiment on HT29 colon. Moreover, the growth in the experiment on SNB-75 CNS is 95.3%; in the experiment on SNB-19 CNS it was 104%; in the experiment on U251 CNS it was 105%; in the experiment on PC-3 prostate, 87.6%; in the experiment on SK-MEL-5 melanoma, 92.8%; in the experiment on UACC-62 melanoma, 92.6%. Also, the growth in the experiment on LOX IMVI melanoma was 91.4%; with SK-MEL-28 melanoma, 101%.
As to `Cc1cc(C)c(O)c(CNCCCNCc2cc(C)cc(C)c2O)c1`, the growth with DU-145 prostate is 87.8%; in the experiment with K-562 leukemia it was 15.3%; in the experiment on MALME-3M melanoma it was -65.9% (active); with MDA-MB-231 breast, 35.8%; with RXF 393 renal, 47.9%; in the experiment with SF-268 CNS, 74.7%. Further, the growth is 30.3% in the experiment on SF-295 CNS; -11.8% (active) in the experiment with SF-539 CNS; 4.87% (active) in the experiment with UACC-257 melanoma; -65.8% (active) with M14 melanoma; 34.9% in the experiment on HCT-15 colon; 70.9% with HT29 colon. For the same compound, the growth is 59.6% in the experiment with SNB-75 CNS; 68.9% in the experiment on SNB-19 CNS; 51.3% in the experiment on U251 CNS; 64.8% in the experiment on PC-3 prostate; 61.9% with SK-MEL-5 melanoma; 12.6% with UACC-62 melanoma. Also, the growth with LOX IMVI melanoma is 39.8%; with SK-MEL-28 melanoma, 62.4%.
Regarding `O=C(NCc1ccc(Cn2c(=O)sn(-c3ccccc3)c2=O)cc1)OCc1ccc2c(Br)cc(Br)c(O)c2n1`, the growth was -89.6% (active) in the experiment with DU-145 prostate; 5.05% (active) in the experiment with K-562 leukemia; -76.7% (active) in the experiment with MALME-3M melanoma; -53.4% (active) with MDA-MB-231 breast; -90.9% (active) with RXF 393 renal; -59.9% (active) in the experiment on SF-268 CNS. The growth with SF-295 CNS is 9.81% (active); in the experiment with SF-539 CNS it was -93.6% (active); in the experiment on UACC-257 melanoma, -17.2% (active); in the experiment on M14 melanoma it was -62.6% (active); in the experiment with HCT-15 colon it was -10.2% (active); in the experiment on HT29 colon, -66.6% (active). In addition, the growth was -93.8% (active) in the experiment on SNB-75 CNS; 19.2% in the experiment on SNB-19 CNS; -83.6% (active) with U251 CNS; -56.1% (active) in the experiment on PC-3 prostate; -97.4% (active) in the experiment with SK-MEL-5 melanoma; -76.1% (active) in the experiment with UACC-62 melanoma. In addition, the growth in the experiment on LOX IMVI melanoma is -92.3% (active); in the experiment on SK-MEL-28 melanoma it was -69.9% (active).
For the compound `COc1cc(-c2nc(SCCC(C)C)nc(Nc3ccccc3)c2C#N)cc(OC)c1OC`, the growth in the experiment with DU-145 prostate is 97.1%; in the experiment on K-562 leukemia it was 93.7%; in the experiment with MALME-3M melanoma it was 104%; with MDA-MB-231 breast, 59.8%; with RXF 393 renal, 114%; in the experiment on SF-268 CNS, 95.9%. Further, the growth with SF-295 CNS was 100%; in the experiment with SF-539 CNS, 96.2%; in the experiment with UACC-257 melanoma it was 107%; in the experiment on M14 melanoma, 100%; in the experiment with HCT-15 colon, 96.8%; in the experiment with HT29 colon it was 82.3%. Besides, the growth with SNB-75 CNS is 66.8%; in the experiment with SNB-19 CNS it was 99.4%; in the experiment on U251 CNS, 85%; in the experiment on PC-3 prostate, 83.8%; with SK-MEL-5 melanoma, 97.3%; in the experiment on UACC-62 melanoma it was 71.8%. In addition, the growth in the experiment on LOX IMVI melanoma was 99.4%; with SK-MEL-28 melanoma, 103%.
Take `COc1cc(C)cc2oc3oc(=O)c(-c4nc5ccccc5s4)cc3c(=O)c12`: the growth in the experiment with DU-145 prostate is 98.8%; with K-562 leukemia, 99.8%; with MALME-3M melanoma, 94%; with MDA-MB-231 breast, 95.1%; in the experiment with RXF 393 renal, 77.5%; in the experiment on SF-268 CNS it was 96.6%. Further, the growth in the experiment on SF-295 CNS is 98.9%; in the experiment on SF-539 CNS, 83.7%; in the experiment with UACC-257 melanoma, 109%; with M14 melanoma it was 99%; with HCT-15 colon it was 102%; in the experiment with HT29 colon, 103%. Also, the growth with SNB-75 CNS was 79.3%; in the experiment with SNB-19 CNS, 92.9%; with U251 CNS it was 93.4%; in the experiment on PC-3 prostate, 94.1%; in the experiment on SK-MEL-5 melanoma, 99.5%; in the experiment on UACC-62 melanoma, 67.7%. Moreover, the results for the growth with LOX IMVI melanoma and with SK-MEL-28 melanoma were 94.1% and 93.2%, respectively.
For the compound `CCNc1cc2c(cc1Br)-c1ccccc1C2=O`, the growth in the experiment on DU-145 prostate was 97.7%; with K-562 leukemia, 102%; in the experiment on MALME-3M melanoma, 92.8%; with MDA-MB-231 breast it was 73.2%; with RXF 393 renal, 105%; with SF-268 CNS, 90%. Besides, the growth in the experiment with SF-295 CNS was 106%; with SF-539 CNS, 103%; in the experiment on UACC-257 melanoma, 93.4%; with M14 melanoma it was 107%; with HCT-15 colon, 77.6%; in the experiment on HT29 colon, 97.4%. The growth with SNB-75 CNS is 78.1%; in the experiment on SNB-19 CNS, 96%; in the experiment with U251 CNS, 96.3%; with PC-3 prostate it was 81.4%; in the experiment with SK-MEL-5 melanoma, 95.2%; in the experiment with UACC-62 melanoma, 86.9%. For the same compound, the growth with LOX IMVI melanoma was 88.1%; in the experiment on SK-MEL-28 melanoma, 114%.

The values above are taken from PubChem BioAssay (NCI).
